G9a inh: inhibitors of human histone lysine methyltransferase G9a | G9a H3K9 monomethylation, AlphaScreen, 2 h | Potency, µM (top dose mostly 102 µM), actives largely listed as inhibitors | 350,000 tested, 8.8% active | AID 504332; further: nearly all actives have a fitted effect of over 75% in size
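Step 1: enzyme (final 20 nM) with compound, 15 min RT. Step 2: substrate peptide 500 nM and SAM 20 uM, 2 h RT. Step 3: anti-H3K9me1 antibody and AlphaScreen beads, 10 min, then plate read.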
Sfp inh: Sfp phosphopantetheinyl transferase inhibition; Potency, µM, actives largely listed as inhibitors; Biochemical Sfp PPTase activity, qHTS; 310,000 tested, 3.5% active; Q9F4F7;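 further: the enzyme is Sfp with the accession as filed and its product quenches rhodamine fluorescence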
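Reaction rates are the 30-min fluorescence difference (ex 525, em 598 nm) in wells containing 15 nM Sfp, 5 uM rhodamine-CoA and 12.5 uM BHQ-2-YbbR at pH 7.6 with 10 mM MgCl2.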
HP1b chromo inh: blocks HP1-beta chromodomain binding to methylated histone tails; 390,000 tested, 0.56% active; Potency, µM (highest dose often 114 µM), usual class: inhibitors; P83916; AlphaScreen HP1-beta / biotin-H3K9me3 peptide binding; AID 540317; further: nearly all actives have a fitted effect of over 70% in size
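Compound inhibition of the preformed complex between 50 nM HP1-beta and 50 nM biotinylated H3K9me3 peptide was read by AlphaScreen. Buffer was PBS pH 7.4 with 0.01% Tween-20. Incubations ran 30 min at room temperature, with 10 ug/mL donor/acceptor beads.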
BAZ2B block: inhibitors of human BAZ2B bromodomain | Q9UIF8 | AlphaScreen BAZ2B-H3K14Ac peptide displacement | Potency, µM (highest dose often 114 µM), usual class: inhibitors | 360,000 tested, 4.4% active | AID 504333; further: nearly all actives have a fitted effect of over 60% in size
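Multi-concentration screen (max 110 uM) measuring displacement of acetylated histone H3 peptide from BAZ2B by AlphaScreen, using 50 nM protein, 50 nM peptide and 10 ug/mL streptavidin donor plus Ni-chelate acceptor beads.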
JMJD2A Tudor inh: JMJD2A Tudor domain (human) inhibition. AID 504339. 390,000 tested, 4.4% active. Potency, µM (doses to about 114 µM), usual class: inhibitors. AlphaScreen JMJD2A-Tudor / H3K4me3 peptide binding; further: nearly all actives have a fitted effect of over 50% in size
Hits are given with their value; 0 = inactive; ? = inconclusive; - = not tested or not shown; [ ] = remark or other dose. Hits are enriched below; roughly 12% of the tested compounds scored in any of these assays. The call rests on the fitted dose curve; in most records, active means well fitted curve in the direction sought with a large enough effect; inconclusive means small, poorly fitted or top-dose-only effect, or another doubt; inactive means no such curve, though single readings can be large; an effect the other way counts as inactive or inconclusive.

SMILES | G9a inh | Sfp inh | HP1b chromo inh | BAZ2B block | JMJD2A Tudor inh
CNC(=O)/C(C#N)=C\c1ccc(CNS(=O)(=O)c2ccccc2)o1 | 0 | 0 | 0 | 0 | 0
Cc1ccc(NC(=O)c2ccccc2)cc1C | 0[2.33 µM] | - | 0 | 0 | 0
Cc1nc2cnc(OCc3ccccc3)nc2n(CCc2ccccc2)c1=O | 0[0.501 µM] | ? | - | - | -
COC(=O)C1(C)C=C(Nc2ccc(OC)cc2)C(=O)N1c1ccc(OC)cc1 (stereo unspecified) | - | 0 | - | - | -
O=C(Nc1ccc(N2CCOCC2)c(C(=O)O)c1)c1ccco1 | 56.2µM | 0 | - | 0 | -
O=C(COC(=O)C1CC(=O)N(Cc2ccco2)C1)c1ccc(OC(=O)c2ccco2)cc1 (stereo unspecified) | 8.91µM | 12.6µM | ? | 25.1µM | 35.5µM
O=C(NC1CCCC1)C(c1ccncc1)N(Cc1ccco1)C(=O)c1ccc(-c2ccccc2)[nH]1 (stereo unspecified) | ? | ? | ? | 35µM | ?
CN(C(=O)c1ccc(OCC=C(c2ccccc2)c2ccccc2)cc1)c1ccccc1I | - | 0 | 0 | - | 0
CCOc1ccc(S(=O)(=O)N2CCN(C(=O)CN3C(=O)NC4(CCCC4)C3=O)CC2)cc1 | 32µM | - | 0 | 0 | 0
Oc1c(C(c2ccc(F)cc2)N2CCc3ccccc3C2)sc2ncnn12 (stereo unspecified) | 7.9µM | 0 | 0 | 0 | ?
O=C(CCCN1C(=O)c2cccnc2C1=O)Nc1ccc(F)cc1Cl | 0 | 0 | 0 | 0 | 0
CC(C)c1ccc(CN2CCN(C(=O)CCl)CC2)cc1 | ? | 0 | 0 | 0 | 0
COc1ccc(S(=O)(=O)N2CCN(Cc3cccc(Cl)c3)CC2)cc1 | 0 | 0 | 0 | 0 | 0
CCOC(=O)C(=O)NCC(c1cccnc1)N1CCN(c2ccccc2)CC1 (stereo unspecified) | 0 | - | 0 | 0 | 0
O=C(Nc1cccc(-c2nn3c(=O)cc(N4CCNCC4)nc3s2)c1)C1CCNCC1 | - | - | - | - | 0
CC(C)C[C@@H](C(=O)NC1CCN(Cc2ccccc2)CC1)N1C(=O)N2CCc3c([nH]c4ccccc34)[C@@]2(C)C1=O | ? | 0 | ? | ? | 40µM
O=C(c1ccc(NS(=O)(=O)c2ccccc2)cc1)N1CCN(Cc2ccc3c(c2)OCO3)CC1 | 50µM | 0 | 0 | 0 | 0
S=C(NCCCN1CCOCC1)N1CCN(c2nc(-c3ccc(Cl)cc3)cs2)CC1 | 0 | 0 | 0 | 0 | ?
CC[C@@]1(C(=O)OC)N[C@H](CN(C)C(=O)Nc2ccccc2)[C@@H]2C(=O)N(Cc3ccccc3)C(=O)[C@@H]21 | - | - | 0 | - | 0
COc1ccc(-c2nnc(SCCC(=O)O)n2-c2ccccc2)cc1 | ? | 0 | 0 | 0 | 40µM
Cc1ccc2c(c1)c(N=Nc1ccc([N+](=O)[O-])cc1)c(O)n2C | 0 | 0 | 0 | 0 | 0
NC(N)=Nc1nc2ccccc2o1 | ? | 0 | 0 | 0 | 13µM
CC1CN(Cc2ccccn2)CCC1=O (stereo unspecified) | 7.9µM | 0 | 0 | 0 | 0
O=C(CCCN1C(=O)/C(=C/c2ccccc2)SC1=S)Nc1ccc(C(=O)O)c(O)c1 | ? | 0 | 0 | ? | ?
Cc1ccc(C(=O)c2cc3c(cc2[N+](=O)[O-])OCCO3)cc1 | ? | 0 | 0 | 56.2µM | ?
SMILES | G9a inh | Sfp inh | HP1b chromo inh | BAZ2B block | JMJD2A Tudor inh
CC1Cc2ccccc2N1C(=O)c1ccc(N2CCCCC2)c([N+](=O)[O-])c1 (stereo unspecified) | 32µM | 0 | ? | 32µM | 40µM
COc1cccc(-c2ccc3ncnc(NCc4cnc(C)cn4)c3c2)c1 | 0[0.501 µM] | 0 | - | - | -
COc1ccc(C(=O)NC(=S)Nc2ccc3c(c2)Cc2ccccc2-3)cc1 | ? | 45µM | 0 | 0 | 0
COc1ccccc1CCNC(=O)Cn1c(=O)oc2ccccc21 | 39.8µM | 0 | 0 | 79.4µM | 0
CCOc1cccc2sc(N(CCN(C)C)C(=O)c3cc4ccccc4cc3OC)nc12 | 39.8µM | ? | 0 | ? | 44.7µM
CC(C)(C)c1cc(NCCCn2ccnc2)n2ncc(-c3ccc(Cl)cc3)c2n1 | - | 0 | 0 | ? | 0
Cc1ccc(S(=O)(=O)N(C)CCCN(C)c2nc(-c3cccs3)nc3ccccc23)cc1 | - | - | 0 | - | 0
OCCCCNCc1ccc(OCc2ccc(Cl)cc2)cc1 | 0 | 0 | 0 | 0 | 0
CCn1c(/C=C/c2ccc(O)cc2)nc2ccccc2c1=O | 0 | 0 | 0 | 0 | 0
CC(=O)c1c[nH]c(C(=O)Nc2ccc(N3CCCCCC3)cc2)c1 | 0[2.33 µM] | - | ? | 35µM | 35µM
O=[N+]([O-])c1ccc([C@H](O)[C@H](CO)N=Cc2ccccc2O)cc1 | 8.9µM | 0 | 0 | 0 | 0
COc1ccccc1Cc1nc2ccccc2nc1SCC(=O)Nc1cc(Cl)ccc1OC | 0 | - | 0 | 0 | 0
O=C(N/N=C/C(Br)=C\c1ccccc1)c1cccs1 | - | ? | 0 | 0 | 0
Cc1cccc(CCNC(=O)c2sc3nc4n(c(=O)c3c2C)CCCC4)c1 | ? | - | 0 | 0 | 0
CC(C)c1ccc(S(=O)(=O)Nc2ccc(N3CCOCC3)cc2)cc1 | ? | 0 | 0 | 45µM | 0
COCCNC(=O)COC(=O)CSCc1nc2ccccc2s1 | 79µM | 0 | 0 | 0 | 0
COc1ccccc1CNC(=O)c1cc2cccc3c2n1CC(C)S3 (stereo unspecified) | 0 | - | 0 | 0 | 0
N=C(CC(O)COc1ccccc1-c1ccccc1)N1CCCCC1 (stereo unspecified) | 0 | 0 | - | - | -
C#CCOCCOCCOCCNc1nc(N2CCN(C(=O)C([C@@H](C)O)n3cc([C@@H](N)CCCCN)nn3)CC2)nc(N2CCN(C(=O)[C@H](CCCN=C(N)N)n3cc(C(N)[C@@H](C)CC)nn3)CC2)n1 (stereo partly specified) | - | - | 0 | - | 56.2µM
CCn1ncc(Br)c1C(=O)Nc1ccc(-c2ccno2)cc1 | - | 0 | 0 | 0 | 0
CCC(=O)NC(=S)Nc1ccc(N2CCOCC2)cc1 | 0 | 0 | 0 | ? | 0
CCC(C)NCCOCCOc1ccccc1-c1ccccc1 (stereo unspecified) | 13µM | 0 | ? | 50µM | 3.5µM
CCn1nc(C)c(CN2CCc3c([nH]c4ccccc34)C2c2ccc(F)c(OC)c2)c1C (stereo unspecified) | 50µM | 0 | 0 | ? | ?
O=C(NC(=S)NN1CCOCC1)c1cc(Br)ccc1Cl | - | - | 0 | - | 0
CN(C)CCCNC(=O)c1ccccn1 | 0 | 0 | 0 | 0 | 0

Screens: PubChem, National Center for Advancing Translational Sciences (NCATS)
